# According to PubChem BioAssay (NCATS):
# Inconclusive results are not listed. Values without a mark were called inactive. Unless noted, calls come from the whole dose curve.
# Test: Cell Viability - BJ (AID 421);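 note: cells exposed to compound for 40 hours at 37 °C before readout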
# Settings: BJ fibroblast viability, qHTS
# Outline: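 Cytotoxicity in human BJ foreskin fibroblasts is scored as loss of cellular ATP after a 40-hour exposure, measured by luciferase luminescence. Controls are DMSO and 100 uM tamoxifen.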
# Potency is the fitted concentration of half-maximal effect.
row,Compound,Potency
1,Cc1cc(C)c(N)cc1C,> 92 µM
2,Cc1cccc2ccccc12,> 92 µM
3,C=C(C)C(=O)OCC(C)C,> 92 µM
4,O=Cc1ccc(C(=O)O)cc1,> 92 µM
5,CCOc1cc(OCC)c(C(C)=O)cc1OCC,> 92 µM
6,CCCCC(CC)CNCC(CC)CCCC (stereo not drawn),> 92 µM
7,C=CCOC(=O)COCCC(C)C,> 92 µM
8,ICCc1ccccc1,> 92 µM
9,Cc1ccccc1C(N)=O,> 92 µM
10,CNC(=O)c1ccccc1,> 92 µM
11,ClCCl,> 92 µM
12,CCOc1ccc(NC(C)=O)cc1N,> 92 µM
13,Nc1ccc(F)cc1F,> 92 µM
14,CC(=O)c1ccc([N+](=O)[O-])cc1,> 92 µM
15,CCCCN(CCO)CCCC,> 92 µM
16,BrC(Br)C(Br)Br,> 92 µM
17,Nc1nc(CC(=O)O)cs1,> 92 µM
18,O=[N+]([O-])c1cc(C(F)(F)F)ccc1Cl,> 92 µM
19,Cc1ccc(C(C)(C)C)cc1,> 92 µM
20,CC(C)=CCl,> 92 µM

row,Compound,Potency
1,O=Cc1ccc(Cl)cc1,> 92 µM
2,NC(=O)c1cccc([N+](=O)[O-])c1,> 92 µM
3,C=CCn1c(=O)n(CC=C)c(=O)n(CC=C)c1=O,> 92 µM
4,Cc1cc(C)cc([N+](=O)[O-])c1,> 92 µM
5,CC(=O)OC(C)C,> 92 µM
6,CCC(=O)/C=C/C1C(C)=CCCC1(C)C (stereo not drawn),> 92 µM
7,CC(=O)CCc1ccccc1,> 92 µM
8,CCCCOCCOCCOCCCC,> 92 µM
9,Cc1cc(C(=O)O)ccc1[N+](=O)[O-],> 92 µM
10,Cc1cccc(C)c1O,> 92 µM
11,O=c1[nH][nH]c(=O)c2cc([N+](=O)[O-])ccc12,> 92 µM
12,CC(C)CCOC(=O)/C=C/c1ccccc1,> 92 µM
13,NC(=O)CCCCC(N)=O,> 92 µM
14,ON=C1CCCCC1,> 92 µM
15,CC(=O)Nc1ccccc1C,> 92 µM
16,COC(=O)CS,> 92 µM
17,Cc1ccc2cccnc2c1,> 92 µM
18,Cc1cccc([N+](=O)[O-])c1C(=O)O,> 92 µM
19,CCOc1cccc(N)c1,> 92 µM

# Test: Cell Viability - Jurkat (AID 426;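 active = dose-dependent loss of cell ATP signal giving a full or clear fitted curve, ranked by lower potency value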)
# Settings: qHTS
# Outline: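 Jurkat (clone E6-1, human T-cell leukemia) cells, 5000/well in complete medium, were exposed to compound for 40 hr at 37 °C. Viability was read as intracellular ATP by CellTiter-Glo luminescence; AC50 came from Hill fits of concentration-response data.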
row,Compound,Potency
1,Cc1cc(C)c(N)cc1C,> 92 µM
2,Cc1cccc2ccccc12,> 92 µM
3,C=C(C)C(=O)OCC(C)C,> 92 µM
4,O=Cc1ccc(C(=O)O)cc1,> 92 µM
5,CCOc1cc(OCC)c(C(C)=O)cc1OCC,> 92 µM
6,CCCCC(CC)CNCC(CC)CCCC (stereo not drawn),> 92 µM
7,C=CCOC(=O)COCCC(C)C,> 92 µM
8,ICCc1ccccc1,> 92 µM
9,Cc1ccccc1C(N)=O,> 92 µM
10,CNC(=O)c1ccccc1,> 92 µM
11,ClCCl,> 92 µM
12,CCOc1ccc(NC(C)=O)cc1N,> 92 µM
13,Nc1ccc(F)cc1F,> 92 µM
14,CC(=O)c1ccc([N+](=O)[O-])cc1,> 92 µM
15,CCCCN(CCO)CCCC,> 92 µM
16,BrC(Br)C(Br)Br,> 92 µM
17,Nc1nc(CC(=O)O)cs1,> 92 µM
18,O=[N+]([O-])c1cc(C(F)(F)F)ccc1Cl,> 92 µM
19,Cc1ccc(C(C)(C)C)cc1,> 92 µM
20,CC(C)=CCl,> 92 µM

row,Compound,Potency
1,O=Cc1ccc(Cl)cc1,> 92 µM
2,NC(=O)c1cccc([N+](=O)[O-])c1,> 92 µM
3,C=CCn1c(=O)n(CC=C)c(=O)n(CC=C)c1=O,> 92 µM
4,Cc1cc(C)cc([N+](=O)[O-])c1,> 92 µM
5,CC(=O)OC(C)C,> 92 µM
6,CCC(=O)/C=C/C1C(C)=CCCC1(C)C (stereo not drawn),> 92 µM
7,CC(=O)CCc1ccccc1,> 92 µM
8,CCCCOCCOCCOCCCC,> 92 µM
9,Cc1cc(C(=O)O)ccc1[N+](=O)[O-],> 92 µM
10,Cc1cccc(C)c1O,> 92 µM
11,O=c1[nH][nH]c(=O)c2cc([N+](=O)[O-])ccc12,> 92 µM
12,CC(C)CCOC(=O)/C=C/c1ccccc1,> 92 µM
13,NC(=O)CCCCC(N)=O,> 92 µM
14,ON=C1CCCCC1,> 92 µM
15,CC(=O)Nc1ccccc1C,> 92 µM
16,COC(=O)CS,> 92 µM
17,Cc1ccc2cccnc2c1,> 92 µM
18,Cc1cccc([N+](=O)[O-])c1C(=O)O,> 92 µM
19,CCOc1cccc(N)c1,> 92 µM
